Results: PubChem BioAssay (NCATS)
Inconclusive results are not listed. Activity calls are given as the source filed them. The call rests on the fitted dose curve; in most records, active means well fitted inhibition curve with a large enough effect; inconclusive means small, poorly fitted or top-dose-only effect; inactive means flat fitted curve, though single readings scatter.

How the values were obtained:
Test in all cases: qHTS profiling for inhibitors of Plasmodium falciparum proliferation (AID 504749); further: nearly all actives have a fitted effect of over 60% in size
Details in all cases: P. falciparum in erythrocytes, SYBR Green DNA, 72 h; series mostly up to 28.7 µM
7G8 = test system: 7G8
Procedure, shortened: (§1)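 In a 72 h erythrocytic culture (37 C, humidified, 5% CO2) at 2.5% hematocrit and 0.3% starting parasitemia, compounds were tested; SYBR Green I in detergent lysis buffer stained parasite DNA overnight.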

AS120 = test system: AS120
Procedure, shortened: as §1

ATS189 = test system: ATS189
Procedure, shortened: as §1

CP185 = test system: CP185
Procedure, shortened: as §1

CP194 = test system: CP194
Procedure, shortened: as §1

CP203 = test system: CP203
Procedure, shortened: as §1

CP250 = test system: CP250
Procedure, shortened: as §1

CP256 = test system: CP256
Procedure, shortened: as §1

CP260 = test system: CP260
Procedure, shortened: as §1

CP265 = test system: CP265
Procedure, shortened: as §1

CP297 = test system: CP297
Procedure, shortened: as §1

CP305 = test system: CP305
Procedure, shortened: as §1

CP315 = test system: CP315
Procedure, shortened: as §1

CP325 = test system: CP325
Procedure, shortened: as §1

CP329 = test system: CP329
Procedure, shortened: as §1

ICS = test system: ICS
Procedure, shortened: as §1

JCK = test system: JCK
Procedure, shortened: as §1

PC15 = test system: PC15
Procedure, shortened: as §1

PC49 = test system: PC49
Procedure, shortened: as §1

TAB113 = test system: TAB113
Procedure, shortened: as §1

Measured: Potency

C[C@H](N)Cc1ccccc1
inactive: all assays above

COc1ccc2c3c1O[C@H]1[C@@H](O)C=C[C@H]4C(C2)NCCC341 (stereo not given in full)
inactive: all assays above
